D2 ag-1 = D2 dopamine receptor (human) agonism. P14416. HEK293 T-REx D2 cells, calcium flux agonist mode. activation, % at 2 µM. 0.53% of 340,000 active;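 active = activation over 3 SD above normal in the single-dose calcium agonist read, cut at about 30% in these data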
Target sequence (P14416 whole entry, looked up): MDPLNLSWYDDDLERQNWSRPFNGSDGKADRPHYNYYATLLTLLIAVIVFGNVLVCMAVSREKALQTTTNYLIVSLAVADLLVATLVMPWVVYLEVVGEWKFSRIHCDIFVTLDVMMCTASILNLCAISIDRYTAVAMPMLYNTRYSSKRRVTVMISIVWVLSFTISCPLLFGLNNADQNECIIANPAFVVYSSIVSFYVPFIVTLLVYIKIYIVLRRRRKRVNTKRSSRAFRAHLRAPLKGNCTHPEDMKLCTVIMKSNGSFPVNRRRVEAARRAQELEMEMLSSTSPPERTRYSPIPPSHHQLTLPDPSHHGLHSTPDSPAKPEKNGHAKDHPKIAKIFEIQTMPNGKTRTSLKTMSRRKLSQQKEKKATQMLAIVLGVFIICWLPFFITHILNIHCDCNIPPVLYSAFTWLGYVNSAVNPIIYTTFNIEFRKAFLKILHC
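Agonism is scored from calcium flux in a force-coupled, inducible HEK293 cell line expressing D2, read kinetically for 180 s after compound addition against dopamine controls.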
D2 antag = D2 dopamine receptor (human) antagonism; inhibition, % at 10 µM; 2% of 340,000 active; HEK293 TREx D2 cells, calcium flux, dopamine EC80; AID 485344; in the data active = inhibition above about 30%; inactive = below that, where a call was filed
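Overnight-induced (tetracycline, 30 C) HEK293 T-REx cells carrying force-coupled D2 receive a no-wash calcium dye, then compound, then EC80 dopamine at 180 s; signals are read kinetically throughout.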
D2 PAM-1 = positive allosteric modulators of human D2 dopamine receptor; P14416; DiscoveRx D2 beta-arrestin cells, luminescence, 90 min; 100% = 57 uM dopamine signal; AID 624464; potentiation, % (test concentration not listed); 0.23% of 360,000 active; in the data active = potentiation above about 50%; inconclusive = mostly about 30% to 49%
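PathHunter D2 cells, attached overnight at 37 deg C, received compound in DMSO plus dopamine at EC20 (50 nM final) for 90 min at 37 deg C. Beta-arrestin recruitment was read as luminescence after 1 h with detection reagent at ambient temperature.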
D2 PAM-2 = positive allosteric modulators of human D2 dopamine receptor; HEK293 T-REx D2, calcium flux, EC20 dopamine potentiation; potentiation, % at 10 µM; 0.34% of 340,000 active; AID 485347;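 active = potentiation over 3 SD above the plate norm, cut at about 30% in these data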
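Tetracycline-induced Hek293 Trex D2 cells, force-coupled to calcium, loaded with no-wash calcium dye. Compound added with 180 s kinetic read for agonism, then EC20 dopamine and a further 180 s read for potentiation.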
D2 ag-2 = activates the human D2 dopamine receptor. AID 624465. DiscoveRx PathHunter D2 beta-arrestin, luminescence, 90 min; 100% = 57 uM dopamine signal. 0.084% of 360,000 active. P14416. activation, % (no concentration beside the values); in the data active = activation above about 40%; inconclusive = between about 15% and that limit
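DiscoveRx PathHunter D2 beta-arrestin cells (2,100/well) attached overnight, then compound-stimulated 90 min at 37 C in HBSS/10 mM HEPES/0.1% Tween-20 buffer; beta-galactosidase complementation read by luminescence after 1 h at ambient temperature. Dopamine 57 uM final (EC100) as control.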
Each line names hits and unclear results; the compound was inactive in the other large screens; ! = not active in a repeat. Compounds with a hit are over-represented: about 2.4% of the library has one in this group of screens.

O=C(c1ccccc1)N(Cc1ccco1)C1CCS(=O)(=O)C1 (stereo unspecified)	D2 antag 37.4
COc1ccc(C(=O)n2nc(-c3ccco3)nc2NCc2cccs2)cc1	none (no result: D2 ag-1, D2 antag, D2 PAM-1, D2 ag-2)
COc1ccc(Nc2ncnc3onc(C)c23)cc1Cl	none (no result: D2 antag, D2 PAM-1, D2 ag-2)
O=C(CN1CCN(CCC(=O)Nc2ccccc2F)CC1)Nc1ccc(Cl)cc1	D2 antag 129.3
Cc1ccc(CC(=O)NC2CCN(Cc3ccccc3)CC2)cc1	none
O=C(CN1CCc2ccccc21)NC(=O)NC1CCCCC1	D2 antag 32.6
CCOC(=O)c1cnc(N2CCN(c3ccc(C)cc3C)CC2)c2ccccc12	none (no result: D2 antag, D2 PAM-1, D2 ag-2)
CC(Oc1ccccc1)C(=O)Nc1ccccc1C(=O)OCc1cc(=O)n2nc(C(C)C)sc2n1 (stereo unspecified)	none (no result: D2 antag, D2 PAM-1, D2 ag-2)
Cc1ccc(C)c(S(=O)(=O)N2CCN(C(C(=O)Nc3ccc(F)cc3)c3ccccc3)CC2)c1 (stereo unspecified)	none
Cc1cccc(C(=O)NC(=S)N2CCc3ccccc3C2)c1	none
COc1ccc(C2Nc3ccccc3-c3nnc(SC)nc3O2)cc1C (stereo unspecified)	none (no result: D2 antag, D2 PAM-1, D2 ag-2)
COc1ccc(-c2nc(CN3CCC(c4ccccc4)CC3)c(C)o2)cc1OC	D2 antag 44.3
c1ccc(CCc2nc(-c3ccccc3)no2)cc1	D2 PAM-2 39.0
Cc1ccc(C)c(Nc2nc(-c3ccncc3)nc3ccccc23)c1	D2 antag 36 (no result: D2 ag-1)
CN(C)c1ccc(N/C=C/C(=O)C(C)(C)C)cc1	D2 PAM-1 65.9
Cc1ccc2nc(Nc3ccccc3)c(C=O)c(=O)n2c1	D2 PAM-2 37
Cc1ccc(C)c(C(=O)COC(=O)c2ccccc2N2C(=O)C3C4CCC(C4)C3C2=O)c1 (stereo unspecified)	D2 PAM-2 41
O=C(/C=C/Nc1ccc(F)cc1)c1ccc(Oc2ncccn2)cc1	D2 antag 34
O=C(c1ccc(Br)s1)N1CCN(Cc2ccc3c(c2)OCO3)CC1	D2 antag 78
Cc1ccc(C(=O)Nc2nc(-c3ccccc3)c(-c3ccccc3)o2)cc1	none
COc1ccc(CNC(=O)CCC(=O)N2CCN(C(C)=O)CC2)cc1	none
c1ccc(Cc2nnc3n2CCCCC3)cc1	none
C/C(=N\Nc1ccc(Cl)c(C(=O)O)c1)c1ccc(Br)s1	D2 antag 47
O=C(Nc1nccs1)C1CCCN(S(=O)(=O)c2cccc3cccnc23)C1 (stereo unspecified)	D2 antag 39
Cc1cc(C)c(-c2csc(NC(=O)C3=COCCO3)n2)cc1C	D2 antag 32
Cc1ccc(N(CC(=O)NCCc2ccccc2)S(=O)(=O)N(C)C)cc1	none (no result: D2 antag, D2 PAM-1, D2 ag-2)
Cc1cc(=O)[nH]c(-n2nc(C)cc2C)n1	D2 antag 43.8
COc1cc(OC)c(NC(=O)C(CC(C)C)N2Cc3ccccc3C2=O)cc1Cl (stereo unspecified)	none (no result: D2 antag, D2 PAM-1, D2 ag-2)
Cc1ccc(S(=O)(=O)c2nnn3c2nc(N2CCC(C)CC2)c2cc(Cl)ccc23)cc1C	none (no result: D2 antag, D2 PAM-1, D2 ag-2)
Cc1nc(-n2nc(C)c(Cc3ccccc3Cl)c2C)sc1C(=O)N1CCCCC1C (stereo unspecified)	none (no result: D2 antag, D2 PAM-1, D2 ag-2)
Cc1nn(Cc2ccccc2)c(C)c1/C=N/NC(=O)CNc1cccc(C(F)(F)F)c1	none
Cc1cccc(NC(=O)C2CCN(S(=O)(=O)c3ccc(F)cc3)CC2)c1C	none (no result: D2 antag, D2 PAM-1, D2 ag-2)
COC(=O)CNC(=O)c1cccs1	D2 antag 65.9
Cc1ccc(CNC(=O)C2CCCN(S(=O)(=O)c3ccc4c(c3)oc(=O)n4C)C2)cc1 (stereo unspecified)	none (no result: D2 antag, D2 PAM-1, D2 ag-2)
COc1cccc(C(=O)O/N=C(\N)c2ccccn2)c1	D2 PAM-1 55
CNCc1c(OCc2ccccc2)ccc2ccccc12	D2 antag 79.2
Nc1nc(SCC(=O)Nc2ccc(Cl)cc2)[nH]c(=O)c1-c1ccccc1	D2 antag 35.6
COc1ccc(Cl)cc1NC(=O)CSc1cn(CC(=O)N2CCCCCC2)c2ccccc12	none (no result: D2 antag, D2 PAM-1, D2 ag-2)
Cc1ccc2c(CNC3CCC(C)CC3)c(C(=O)O)n(Cc3cccc(F)c3)c2c1 (stereo unspecified)	none (no result: D2 antag, D2 PAM-1, D2 ag-2)
O=[N+]([O-])c1ccc2ncnc(N3CCN(Cc4ccc5c(c4)OCO5)CC3)c2c1	D2 ag-1 77, D2 antag 101, D2 ag-2 inconclusive
Cc1ccc(Nc2ccccc2)cc1	D2 antag 40
CCOc1ccc(NC(=O)CC2C(=O)N(c3cccc(C)c3)C(=O)N2Cc2cccs2)cc1 (stereo unspecified)	none (no result: D2 ag-1, D2 antag, D2 PAM-1, D2 ag-2)
NC(=S)N=Nc1c(O)cc(O)c2[nH]c(=O)ccc12	D2 PAM-1 66, D2 ag-2 inconclusive (no result: D2 ag-1, D2 antag, D2 PAM-2)
COc1ccc(CCC(=O)NNC(=O)Nc2cccc(Cl)c2)cc1	none
O=C(C1CC1)N1CCc2cc(Br)cc(S(=O)(=O)NCCN3CCOCC3)c21	D2 antag 40
CCC(=O)Nc1cccc(C(=O)c2ccccc2)c1	D2 PAM-2 31
Cc1ccc(CCNC(=O)CCNS(=O)(=O)c2ccc3c(c2)oc(=O)n3C)cc1	none (no result: D2 antag)
Oc1ccc(NCc2ccccc2OCc2ccccc2)cc1	D2 PAM-1 96.8, D2 ag-2 inconclusive
CCc1ccc(NC(=O)c2ccc3c(=O)n4c(nc3c2)CCCCC4)cc1	none
Cc1cccc(-n2c(=O)c3c(n4cnnc24)-c2ccccc2CC32CCCCC2)c1	D2 antag 31.4, D2 PAM-2 40.5
Cc1ccc(CN(C(=O)COc2ccc(Cl)cc2Cl)C2CCS(=O)(=O)C2)o1 (stereo unspecified)	none (no result: D2 antag, D2 PAM-1, D2 ag-2)
CCOC(=O)c1c(Nc2ccc(OCC)cc2)nnc(-c2ccccc2)c1-c1ccccc1	none (no result: D2 antag, D2 PAM-1, D2 ag-2)
COC(=O)C1=CO[C@@H](C)[C@H]2CN3CCc4c([nH]c5ccccc45)[C@@H]3C[C@H]12	D2 antag 71.1
CCN(CC)C(=O)c1sc2c(c1C)c(=O)n(-c1ccccc1)c(=O)n2CC(=O)N(CC)c1cccc(C)c1	none (no result: D2 antag, D2 PAM-1, D2 ag-2)
CC(=O)Nc1ccc(NC(=O)c2ccc([N+](=O)[O-])cc2Cl)cc1	none
O=C(Nc1cccc(Cl)c1)c1cc(S(=O)(=O)N2CCOCC2)cs1	D2 antag 34.8
O=C(CN1C(=O)C2(SCC(=O)N2c2cccc(Cl)c2)c2ccccc21)NCCc1ccccc1 (stereo unspecified)	none (no result: D2 antag, D2 PAM-1, D2 ag-2)
COc1ccc(C)cc1NS(=O)(=O)c1ccc2oc(=O)c3ncn(C)c3c2c1	none (no result: D2 antag, D2 PAM-1, D2 ag-2)
Cc1cc(=O)oc2cc(OCC(=O)NC3CCCC3)ccc12	D2 PAM-2 31
CN(C/C=C/c1ccccc1[N+](=O)[O-])Cc1ccccc1	D2 antag 57
CCN1CCN(CC(O)COCc2ccccc2)CC1 (stereo unspecified)	none
Cc1cc(=O)c2ccccc2n1Cc1ccccc1	none
O=C(NC1CC1)C1CCN(C2CCN(C(=O)Cc3ccc(F)cc3)CC2)CC1	D2 antag 34
O=C(Nc1ccccc1)N1CCCc2ccccc21	D2 PAM-2 47
Cc1c(Cl)c([N+](=O)[O-])nn1CC(=O)NCc1ccco1	D2 antag 42.1
Cc1ccc(NC(=O)N2CCC(CN3CCCC3)CC2)c(C)c1	none (no result: D2 antag, D2 PAM-1, D2 ag-2)
COCCSc1ccccc1C(=O)NCCCn1ccnc1	D2 antag 38.8
Cc1ccc(-n2ncc(C(=O)NCCCN3CCCCC3)c2C2CCN(C(=O)OC(C)(C)C)CC2)cc1	none (no result: D2 antag, D2 PAM-1, D2 ag-2)
O=C(CCNC(=O)C1CCN(S(=O)(=O)c2ccc(F)cc2)CC1)NCc1ccc(F)cc1	D2 antag 32.7
Cc1cc(Br)ccc1OCCn1ccnc1	D2 ag-2 70.5

High-throughput results from PubChem.
